The text below walks through data of PubChem BioAssay (EPA / NIEHS).

Activity calls are given as the source filed them. The calls were made as follows: active = hit-call score of the fitted dose curve at least 0.9, where 1 is the maximum; inactive = score below 0.9.

Assay [1] is described as follows: ATG_CRE_CIS: Attagene CIS-FACTORIAL HepG2 Assay for human cAMP Responsive Element (CRE) binding protein 3 (AID 2282926). Conditions: HepG2 CRE cis-reporter, Attagene multiplexed mRNA; actives raise or lower the signal. The procedure, abridged:
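Transfected HepG2 were treated for 24 hours, then RNA was extracted and reporter cDNA amplified with sequence-specific primers. Labelled fragments were separated by capillary electrophoresis, and the CRE signal was fitted bidirectionally with DMSO as baseline.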

Assay [2] has as its target CCAAT/enhancer-binding protein beta (Homo sapiens) (UniProt P17676). Description: ATG_C_EBP_CIS: Attagene CIS-FACTORIAL HepG2 Assay for human CCAAT/Enhancer Binding Protein (C/EBP) beta (AID 2282927). Conditions: HepG2 Attagene cis-factorial transcription factor reporter; actives raise or lower the signal. In outline: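 Following a 24 h incubation with test chemical, transfected HepG2 cells yielded RNA whose reporter transcripts were quantified by RT-PCR and fluorescent capillary electrophoresis, with DMSO serving as baseline for bidirectional fitting.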

A short description of assay [3]: ATG_CMV_CIS: Attagene CIS-FACTORIAL HepG2 Assay for human CMV (Internal Marker) (AID 2282928).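 Also: endpoint acts as a background internal control marker rather than a target.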 Conditions: HepG2 CMV promoter reporter, transcription factor profiling; actives raise or lower the signal. In outline: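 After transient transfection of HepG2 with reporter transcription units driven by cis-regulatory promoters, cells receive test chemical for 24 h. Labeled reporter amplicons, digested with HpaI, are sized and quantified by capillary electrophoresis against DMSO.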

The nature of assay [4]: ATG_DR4_LXR_CIS: Attagene CIS-FACTORIAL HepG2 Assay for human Liver X Receptor (LXR), DR4 submotif (AID 2282929). As to conditions: HepG2 Attagene DR4 cis-reporter, mRNA transcription; actives raise or lower the signal. The procedure, abridged: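 Measures endogenous transcription factor activity via a DR4-driven reporter transcript in human HepG2 cells. Compounds incubated 24 h; mRNA quantified by RT-PCR and capillary electrophoresis, analysed as gain or loss of signal versus DMSO.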

The target of assay [5] is Aryl hydrocarbon receptor (Homo sapiens) (UniProt P35869). Description: ATG_Ahr_CIS: Attagene CIS-FACTORIAL HepG2 Assay for human Aryl Hydrocarbon Receptor (Ahr) (AID 2282930). As to conditions: HepG2 AhR cis-factorial reporter transcription; actives raise or lower the signal. In outline: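 Values derive from bidirectional fitting against DMSO negative control. Underlying signal: cis-element reporter mRNA in transiently transfected HepG2, harvested 24 h post-dose and measured by RT-PCR plus capillary electrophoresis.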
Sequence of Aryl hydrocarbon receptor (Homo sapiens) (P35869 whole entry, looked up): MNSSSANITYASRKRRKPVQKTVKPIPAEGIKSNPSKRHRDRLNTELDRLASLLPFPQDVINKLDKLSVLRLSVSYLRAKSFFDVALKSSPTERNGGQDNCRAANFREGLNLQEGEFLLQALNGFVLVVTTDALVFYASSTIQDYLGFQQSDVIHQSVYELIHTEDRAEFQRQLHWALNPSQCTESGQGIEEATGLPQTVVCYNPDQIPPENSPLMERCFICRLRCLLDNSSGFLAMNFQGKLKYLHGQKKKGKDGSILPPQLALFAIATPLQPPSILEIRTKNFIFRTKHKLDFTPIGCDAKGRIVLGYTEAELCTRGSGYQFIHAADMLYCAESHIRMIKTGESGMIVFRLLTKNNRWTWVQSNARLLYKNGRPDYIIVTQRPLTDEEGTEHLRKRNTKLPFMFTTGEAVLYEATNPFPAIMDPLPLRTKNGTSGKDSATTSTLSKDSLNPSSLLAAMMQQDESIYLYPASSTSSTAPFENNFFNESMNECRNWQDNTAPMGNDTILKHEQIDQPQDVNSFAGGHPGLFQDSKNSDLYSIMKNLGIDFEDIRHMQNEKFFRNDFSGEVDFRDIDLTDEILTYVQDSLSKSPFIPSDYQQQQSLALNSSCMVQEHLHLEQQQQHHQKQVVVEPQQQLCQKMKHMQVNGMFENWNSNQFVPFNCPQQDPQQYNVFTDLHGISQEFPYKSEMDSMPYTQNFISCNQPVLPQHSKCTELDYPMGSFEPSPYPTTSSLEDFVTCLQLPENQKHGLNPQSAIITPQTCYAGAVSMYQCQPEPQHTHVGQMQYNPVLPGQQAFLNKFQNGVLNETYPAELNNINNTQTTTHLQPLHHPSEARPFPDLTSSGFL

A short description of assay [6]: ATG_AP_1_CIS: Attagene CIS-FACTORIAL HepG2 Assay for human Activator Protein 1 (AP-1) (AID 2282931). Conditions: HepG2 Attagene cis-factorial AP-1 reporter mRNA; actives raise or lower the signal. In outline:
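Bidirectional concentration-response fitting against DMSO controls. Underlying signal: reporter mRNA from cis-promoter constructs in transiently transfected HepG2, measured after 24 h by RT-PCR and capillary electrophoresis.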

Assay [7] is described as follows: ATG_AP_2_CIS: Attagene CIS-FACTORIAL HepG2 Assay for human Activator Protein 2 (AP-2) (AID 2282932). Conditions: HepG2 AP-2 cis-reporter, Attagene transcription factor profiling; actives raise or lower the signal. In outline:
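HepG2 cells were transiently transfected with multiple cis-promoter reporter transcription units and dosed for 24 h. Reporter mRNA was measured by RT-PCR with capillary electrophoresis fluorescence; bidirectional fits relative to DMSO baseline.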

A short description of assay [8]: ATG_BRE_CIS: Attagene CIS-FACTORIAL HepG2 Assay for human Bone Morphogenetic Protein (BMP) Response Element (BRE) (AID 2282933). Conditions: HepG2 BMP response element reporter, Attagene transcription factor profiling; actives raise or lower the signal. The procedure, abridged: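 After a 24 h chemical treatment, transiently transfected HepG2 cells were lysed for RNA; reporter transcripts were quantified by fluorescent RT-PCR and capillary electrophoresis, normalised to DMSO.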

For assay [9], the target named is Transcription factor E2F1 (Homo sapiens) (UniProt Q01094). Description: ATG_E2F_CIS: Attagene CIS-FACTORIAL HepG2 Assay for human E2F Transcription Factor 1 (AID 2282935). As to conditions: HepG2 Attagene cis-reporter, E2F reporter RNA transcripts; actives raise or lower the signal. In outline: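 HepG2 cells transiently transfected with multiplexed cis-element reporter units, dosed for 24 h. Reporter mRNA measured by RT-PCR, 6-FAM primer-extension labeling, HpaI digestion and capillary electrophoresis; bidirectional fit versus DMSO baseline.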
Sequence of Transcription factor E2F1 (Homo sapiens) (Q01094 whole entry, looked up): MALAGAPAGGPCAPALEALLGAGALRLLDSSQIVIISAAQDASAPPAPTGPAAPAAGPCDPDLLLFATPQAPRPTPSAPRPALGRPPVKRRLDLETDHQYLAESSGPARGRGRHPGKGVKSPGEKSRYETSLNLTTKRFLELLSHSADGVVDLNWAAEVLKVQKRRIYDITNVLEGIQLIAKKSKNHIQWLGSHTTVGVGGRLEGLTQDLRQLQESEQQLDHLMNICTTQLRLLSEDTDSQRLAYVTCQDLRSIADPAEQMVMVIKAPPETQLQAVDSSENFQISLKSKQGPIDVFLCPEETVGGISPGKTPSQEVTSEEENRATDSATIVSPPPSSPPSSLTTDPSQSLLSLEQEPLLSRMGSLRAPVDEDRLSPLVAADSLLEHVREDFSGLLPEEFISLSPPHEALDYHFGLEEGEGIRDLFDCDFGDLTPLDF

Assay [10] in a line: ATG_M_61_CIS: Attagene CIS-FACTORIAL HepG2 Assay for M61 Transcription Factor (Internal Marker) (AID 2282937). As to conditions: HepG2 Attagene CIS-FACTORIAL M61 internal marker reporter; actives raise or lower the signal. In outline:
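Fluorescence from labelled cDNA fragments, separated by capillary electrophoresis, quantifies reporter induction. HepG2 cells bearing transiently transfected cis-promoter MRTUs were incubated with test chemical for 24 h; DMSO defined baseline for gain/loss fitting.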

The nature of assay [11]: ATG_EGR_CIS: Attagene CIS-FACTORIAL HepG2 Assay for human Early Growth Response 1 (EGR1) (AID 2282938). As to conditions: HepG2 Attagene CIS-FACTORIAL EGR reporter mRNA; actives raise or lower the signal. In outline:
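Cell-based multiplex transcription assay: HepG2 carrying transfected cis-element reporter units, 24 h chemical treatment. Fluorescence from capillary electrophoresis of RT-PCR products gives mRNA levels; fitting is bidirectional relative to DMSO.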

A short description of assay [12]: ATG_M_19_CIS: Attagene CIS-FACTORIAL HepG2 Assay for M19 Transcription Factor (Internal Marker) (AID 2282939). As to conditions: HepG2 Attagene CIS-FACTORIAL M19 internal marker reporter; actives raise or lower the signal. The procedure, abridged: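 In this multiplexed cell assay, transiently transfected HepG2 reporter units report endogenous transcription-factor activity; after 24 hours of treatment, labelled reporter cDNA fragments are quantified by capillary electrophoresis and fitted bidirectionally against DMSO.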

Assay [13] in a line: ATG_Ets_CIS: Attagene CIS-FACTORIAL HepG2 Assay for human Erythroblast Transformation Specific (ETS) (AID 2282941). As to conditions: HepG2 ETS cis-reporter transcription, actives raise or lower the signal. The procedure, abridged: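 Human HepG2 hepatoma cells were transiently transfected with promoter-driven reporter constructs and treated for 24 hours. Reporter transcripts were quantified by RT-PCR with fluorescent primer extension; bidirectional curve fitting used DMSO as reference.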

For assay [14], the target named is Hepatocyte nuclear factor 3-beta (Homo sapiens) (UniProt Q9Y261). Briefly: ATG_FoxA2_CIS: Attagene CIS-FACTORIAL HepG2 Assay for human Forkhead box A2 (FOXA2) (AID 2282942). As to conditions: HepG2 cis-reporter transcription factor activity, 24 h; actives raise or lower the signal. The procedure, abridged:
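In transiently transfected human HepG2 cells, promoter-driven reporter mRNA levels after 24 h chemical exposure are determined via RT-PCR with capillary electrophoresis. DMSO serves as baseline for bidirectional fitting.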

The nature of assay [15]: ATG_FoxO_CIS: Attagene CIS-FACTORIAL HepG2 Assay for human Forkhead box O (FoxO) (AID 2282943). As to conditions: HepG2 Attagene cis-reporter, FoxO element, mRNA; actives raise or lower the signal. The procedure, abridged:
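Values reflect reporter mRNA induction or loss in HepG2 cells 24 h post-dosing, fitted bidirectionally with DMSO as negative control and baseline. Detection used RT-PCR and fluorescence capillary electrophoresis.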

Assay [16] can be described thus: ATG_GATA_CIS: Attagene CIS-FACTORIAL HepG2 Assay for human GATA Binding Protein (AID 2282944). As to conditions: HepG2 GATA cis-element reporter, Attagene multiplex mRNA; actives raise or lower the signal. In outline: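 Measures endogenous transcription factor-driven reporter mRNA in HepG2 cells transiently carrying cis-regulated constructs. 24 h dosing; RNA via oligo(dT) reverse transcription, PCR, HpaI digestion, capillary electrophoresis; fitted relative to DMSO.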

The nature of assay [17]: ATG_GLI_CIS: Attagene CIS-FACTORIAL HepG2 Assay for human Zinc Finger Protein GLI1 (AID 2282945). Conditions: HepG2, Attagene cis-factorial reporter mRNA, GLI element; actives raise or lower the signal. In outline: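 HepG2 cells transiently transfected with cis-promoter multiplexed reporter units report endogenous transcription factor activity. After 24 h chemical exposure, reporter mRNA was quantified by RT-PCR, 6-FAM labelling, HpaI digestion and capillary electrophoresis, with bidirectional fitting against DMSO.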

Assay [18] has as its target Retinoic acid receptor alpha (Homo sapiens) (UniProt P10276). Description: ATG_DR5_RAR_CIS: Attagene CIS-FACTORIAL HepG2 Assay for human Retinoic Acid Receptor Alpha (RARE), DR5 submotif (AID 2282934).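 As to AC50: reporter responds to endogenous RAR alpha beta and gamma in HepG2 not RARA alone.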 As to conditions: HepG2 Attagene cis-factorial RARE DR5 reporter, mRNA; actives raise or lower the signal. The procedure, abridged:
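Endpoint fitted in both directions relative to DMSO as negative control. It reflects DR5 cis-element reporter mRNA induction in transiently transfected HepG2 cells, measured 24 h after dosing through RT-PCR and fluorescent capillary electrophoresis.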

Assay [19] addresses Bile acid receptor (Homo sapiens) (UniProt Q96RI1). Briefly: ATG_IR1_CIS: Attagene CIS-FACTORIAL HepG2 Assay for human Nuclear Receptor Subfamily 1 Group H Member 4 (NR1H4), IR1 submotif (AID 2282946). Conditions: IR1 reporter transcription, actives raise or lower the signal. In outline: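 Transient MRTU transfection, HepG2; 24 h dosing; RNA → RT-PCR → 6-FAM primer extension → HpaI digest → capillary electrophoresis fluorescence. Gain/loss of signal fitted relative to DMSO.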

Sequence of CCAAT/enhancer-binding protein beta (Homo sapiens) (P17676 whole entry, looked up): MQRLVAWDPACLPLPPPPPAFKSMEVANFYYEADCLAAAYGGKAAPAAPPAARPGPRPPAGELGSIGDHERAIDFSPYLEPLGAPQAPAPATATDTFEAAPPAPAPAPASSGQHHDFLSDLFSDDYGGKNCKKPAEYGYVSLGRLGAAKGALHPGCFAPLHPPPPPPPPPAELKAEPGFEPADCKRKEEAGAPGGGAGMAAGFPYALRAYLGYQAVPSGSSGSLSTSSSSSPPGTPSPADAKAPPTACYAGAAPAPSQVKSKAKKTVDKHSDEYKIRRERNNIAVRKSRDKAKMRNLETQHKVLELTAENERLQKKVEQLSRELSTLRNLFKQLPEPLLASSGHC
Sequence of Hepatocyte nuclear factor 3-beta (Homo sapiens) (Q9Y261 whole entry, looked up): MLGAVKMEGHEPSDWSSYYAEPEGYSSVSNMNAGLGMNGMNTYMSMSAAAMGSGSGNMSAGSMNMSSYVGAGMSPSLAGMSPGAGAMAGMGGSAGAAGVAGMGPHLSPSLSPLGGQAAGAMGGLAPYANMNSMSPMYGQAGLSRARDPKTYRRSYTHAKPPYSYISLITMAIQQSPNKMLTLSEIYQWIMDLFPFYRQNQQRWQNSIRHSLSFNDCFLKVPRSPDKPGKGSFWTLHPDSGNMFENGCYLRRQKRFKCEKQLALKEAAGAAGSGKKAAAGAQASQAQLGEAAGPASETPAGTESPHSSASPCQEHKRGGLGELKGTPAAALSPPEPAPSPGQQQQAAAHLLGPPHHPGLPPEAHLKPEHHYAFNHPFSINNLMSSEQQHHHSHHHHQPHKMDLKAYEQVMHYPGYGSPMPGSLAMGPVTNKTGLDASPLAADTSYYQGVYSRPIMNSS
Sequence of Retinoic acid receptor alpha (Homo sapiens) (P10276 whole entry, looked up): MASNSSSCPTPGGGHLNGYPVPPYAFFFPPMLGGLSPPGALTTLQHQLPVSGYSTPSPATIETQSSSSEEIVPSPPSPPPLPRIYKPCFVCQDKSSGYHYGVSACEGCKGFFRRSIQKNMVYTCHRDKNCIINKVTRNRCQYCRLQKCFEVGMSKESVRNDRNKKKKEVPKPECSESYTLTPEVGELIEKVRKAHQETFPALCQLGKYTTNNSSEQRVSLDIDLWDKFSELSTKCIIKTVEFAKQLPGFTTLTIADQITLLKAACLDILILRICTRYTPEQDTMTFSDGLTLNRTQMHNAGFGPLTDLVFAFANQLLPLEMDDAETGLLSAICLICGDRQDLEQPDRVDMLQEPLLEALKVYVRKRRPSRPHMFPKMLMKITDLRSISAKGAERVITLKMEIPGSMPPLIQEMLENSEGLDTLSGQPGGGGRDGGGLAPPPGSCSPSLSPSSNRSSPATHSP
Sequence of Bile acid receptor (Homo sapiens) (Q96RI1 whole entry, looked up): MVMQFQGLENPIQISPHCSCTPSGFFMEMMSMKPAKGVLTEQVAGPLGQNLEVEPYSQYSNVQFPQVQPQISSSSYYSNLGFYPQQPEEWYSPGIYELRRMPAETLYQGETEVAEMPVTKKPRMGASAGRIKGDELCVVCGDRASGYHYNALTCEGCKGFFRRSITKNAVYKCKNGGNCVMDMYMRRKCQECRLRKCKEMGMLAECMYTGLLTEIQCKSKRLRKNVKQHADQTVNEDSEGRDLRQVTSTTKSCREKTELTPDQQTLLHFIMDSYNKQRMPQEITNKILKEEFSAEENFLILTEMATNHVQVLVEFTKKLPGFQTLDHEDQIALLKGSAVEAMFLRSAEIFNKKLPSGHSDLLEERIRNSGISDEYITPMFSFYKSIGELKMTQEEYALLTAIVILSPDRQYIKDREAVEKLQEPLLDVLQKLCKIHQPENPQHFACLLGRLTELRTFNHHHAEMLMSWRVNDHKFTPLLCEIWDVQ

Turning to `CCCCOC(=O)[C@@H](C)Oc1ccc(Oc2ccc(C#N)cc2F)cc1`, the compound was called inactive in assay [1], in [2], in assay [3], in assay [4], in [5] and in [6]. Besides, the outcome in [7], in assay [8], in assay [9], in [10], in assay [11] and in [12] was inactive. The compound was called inactive in [13], in [14], in assay [15], in assay [16] and in assay [17].

With `CCOP(=S)(OCC)Oc1ccc2c(C)c(Cl)c(=O)oc2c1`, the compound was called inactive in assay [1], in [2], in assay [3], in [4], in assay [5] and in [6]. Besides, the result in [7], in assay [8], in [9], in assay [10], in [11] and in assay [12] was inactive. The outcome in assay [13], in assay [14], in assay [15] and in assay [17] was inactive. The half-maximal activity concentration (AC50) – broadly, the concentration at which the activity in the assay is half-maximal – in [18] was 1.59 µM (active).

As to `CSc1nnc(C(C)(C)C)c(=O)n1N`, the result in assay [1], in assay [2], in [3], in assay [4], in [6] and in [7] was inactive. The compound was classed as inactive in assay [8], in assay [18], in assay [9], in assay [10], in [11] and in assay [12]. Moreover, the compound was called inactive in [13], in assay [14], in [15], in assay [16], in [17] and in [19].

As for `COP(=O)(OC)C(O)C(Cl)(Cl)Cl` (stereo not given), the concentration at half-maximal activity (AC50) was 32 µM (active) in assay [1]; 50 µM (active) in assay [2]; 22.1 µM (active) in assay [3]; 35.2 µM (active) in assay [6]; 30.1 µM (active) in assay [8]; 67.3 µM (active) in assay [11]. Besides, the compound was called inactive in assay [4], in assay [5], in assay [7], in assay [18], in assay [9] and in [10]. The result in assay [12], in assay [13], in [14], in assay [15], in [17] and in assay [19] was inactive.
